In the library only some 3.8% were active in any assay of this set; here they are far more common.
Hsp70 activator: Hsp70 transcriptional activation, primary screen | HeLa Hsp70 promoter luciferase reporter, luminescence; scaled: vehicle 0, proteasome-inhibitor control 100% | activation, % at 10 µM | 0.04% of 200,000 active;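 active = activation above the mean across all tested compounds plus 3 SD, cutoff set per campaign, cut at about 5.5% in these data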;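 note: 100% = MG132 at 30 µM as the positive control and 0% = DMSO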
NALP1 yeast inh: NALP1 inhibition; S. cerevisiae NALP1/ASC/caspase-1 growth, X-gal OD620, 72 h; 0.61% of 280,000 active; inhibition, % at 10 µM; AID 2071; in the data active = inhibition mostly above about 24%, no sharp cut-off; inactive = mostly below about 32%
HSF1 inh: HSF1 inhibition. NIH3T3-HGL HSE-luciferase, MG132-induced, luminescence 8 h; active compounds read low. activity change, negative = inhibition, % at 7.5 µM (by protocol). 0.77% of 300,000 active;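 active = more than half of replicate wells show activity change below -50%, luminescence cut by over half; inconclusive = some wells, but at most half, below -50%; inactive = no replicate well below -50%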;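 note: luciferase reports HSF-1 transcriptional activity via heat shock element; 0% = median of DMSO wells and -100% = zero luminescence signal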
p-CIP stab down: compounds decreasing mouse p/CIP protein stability | Q05BA5 | F442A p/CIP-EGFP cells, EGFP fluorescence, 16 h | decrease of EGFP signal, % at 10 µM | 0.01% of 290,000 active | AID 1984;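 active = EGFP signal decrease of at least 30% at 10 µM or well 3 SD below plate mean, unless failing retest; inactive = the rest, including hits failing retest or dose response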
HSF-1 act: increases HSF-1 driven luciferase reporter signal. NIH3T3-HGL HSF-1 luciferase reporter, MG132, 8 h; 100% = twice DMSO control signal. activation, % at 9 µM. 1.7% of 300,000 active. AID 504408;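 active = mean replicate activation of at least 50% with a set share of replicates each reaching 50%; inconclusive = only one of those two conditions met; inactive = mean below 50% and too few replicates reaching it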;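 note: 0% = median of the neutral control wells and 100% = twice that signal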
HSP90 inh: inhibitors of HSP90 luciferase refolding in rabbit reticulocyte lysate; luciferase refolding luminescence, 3 h; inhibition, % at 5.6 µM; 0.91% of 290,000 active;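 active = inhibition above the screen-wide mean plus 3 SD, computed separately per campaign, cut at about 16% in these data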;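 note: 0% = DMSO wells and 100% = 60 µM geldanamycin wells; inhibitors lower the luminescence because luciferase stays unfolded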
Numbers without * were called inactive; ? = inconclusive; . = no result given.

SMILES	Hsp70 activator	NALP1 yeast inh	HSF1 inh	p-CIP stab down	HSF-1 act	HSP90 inh
COc1cccc(CNc2ncc(Br)cc2Br)c1O	0	8	107	15	138*	-6
NCCS	0	47*	0	-3	2	2
N/C(=N\OC(=O)c1ccc(Cl)cc1Cl)c1ccc(Cl)cc1	0	12	-72*	14	-73	9
OCC[C@H]1C[C@H](O)[C@@H](O)[C@@]2(CCCCO2)O1	0	26	-11	0	-29	-2
Cc1c(C)c2ccc(OCC(=O)Nc3cccnc3)cc2oc1=O	.	9	1	-4	35	5
O=c1[nH]c(/C=C/c2ccc(Br)cc2)nc2ccccc12	.	14	41	-3	65*	0
Cc1nn(-c2nnc(NC3CCCCC3)nn2)c(C)c1Br	0	13	11	10	38	3
CC(OC(=O)c1cc(=O)[nH]c2ccccc12)C(=O)Nc1ccccc1F (configuration not stated)	.	.	1	.	4	.
Cc1cc(N=NC(=O)c2ccccc2O)c2ccccc2c1O	0	17	24	-14	77*	-1
O=C(N/N=C/c1cccnc1)c1ccc(Cl)c(Cl)c1	.	.	-3	.	0	.
COc1c(Br)cc(Br)cc1C(=O)O	0	9	87	-17	112*	1
CSc1cccc(NC(=O)/C=C/c2ccccc2)c1	0	12	27	-2	74*	-5
CC(C)Cn1c(/C=C/c2ccccc2)nc2ccccc21	0	34	53	7	89*	4
CC(C)c1nc2ccccc2c2nnc(SCC(=O)NCc3ccco3)n12	0	0	-60*	-8	-69	2
CCCCc1ccc(NC(=S)N2CCCC2)cc1	.	3	.	-48	.	16
S=C1SCN(Cc2cccnc2)CN1Cc1cccnc1	.	69*	-86*	-22	-90	2
CCOc1ccc(NC(=O)CN(C)C(=O)CCCOc2ccc(Cl)c(C)c2)cc1OCC	.	2	3	2	17	3
COCCCn1c(=O)c2ccccc2n(CC(=O)N2CCCc3ccccc32)c1=O	.	15	-5	5	5	-4
COc1ccc(-c2cc(-c3cc(C)ccc3O)[nH]n2)cc1	0	-10	252	-8	264*	-2
C=CCc1cc(/C=C2/NC(=O)N(CC)C2=O)cc(OCC)c1OCc1ccc(C(=O)O)cc1	0	11	-9	-10	-1	-7
O=C(Nc1nc(-c2nc3ccccc3s2)cs1)c1ccco1	0	-73	13	4	17	-3
O=C(COc1ccc(F)cc1Br)N1CCc2ccccc21	0	3	23	2	80*	0
Cn1cc(CC(=O)NCCN2CCOCC2)c2ccccc21	0	2	-8	-2	7	3
COc1ccc(C2C3=C(Nc4ncnn42)c2ccccc2CCC3)cc1 (configuration not stated)	0	1	-3	-8	-9	-1
Oc1c(Br)cc(Br)cc1/C=N/Nc1ccc(Cl)nn1	.	41*	1	0	-26	1
SMILES	Hsp70 activator	NALP1 yeast inh	HSF1 inh	p-CIP stab down	HSF-1 act	HSP90 inh
Cc1noc(NS(=O)(=O)c2ccc(NC(=O)C(C)C)cc2)c1C	.	13	1	1	-13	3
Cc1ccc(C2(c3ccc(C)cc3)NC(=O)N(CC(N)=O)C2=O)cc1	.	8	1	-8	17	1
Cc1cccc(C(C)C)c1NC(=O)c1ccc(COc2ccc3c(C)cc(=O)oc3c2)cc1	0	18	17	-23	66*	-3
CCCCn1c(=O)[nH]c(=O)c2c1nc(Cn1ncc(Cl)c(Cl)c1=O)n2CCC	.	5	-93*	-7	-93	4
Cn1c(COc2ccccc2Br)nc2ccccc21	.	15	49	4	70*	1
CCn1c(C)c(C2=CCN(S(=O)(=O)c3ccc(C)cc3)CC2)c2ccccc21	0	-3	13	-3	30	-1
O=C1OC(Nc2cc(Br)cc3cccnc23)c2ccccc21 (configuration not stated)	0	19	8	7	7	17*
O=C(Cc1ccsc1)NNC(=O)c1ccccc1O	.	.	4	.	-4	.
O=C(NCCc1cccs1)c1ccc(Cl)c(Cl)c1	0	1	27	-4	39	2
CCN(CC)CCN(C(=O)c1ccc2c(c1)CCCC2)c1nc2ccc(F)cc2s1	0	-1	-11	15	-14	1
COc1ccccc1CNC(=O)CCCn1nc(C)c2c(C)n(-c3ccc(C)cc3)nc2c1=O	.	14	-3	-21	17	-3
O=[N+]([O-])c1ccc(F)cc1OCc1nc(-c2cccs2)no1	0	5	28	2	66*	-2
CC1=C(C)CC(C(=O)NCCCN2CCCC2=O)C(C(=O)O)C1 (configuration not stated)	.	2	-3	-3	6	-1
C/C(=N\NC(=O)c1cccs1)c1ccc(C(=O)O)s1	.	5	20	3	45	-5
CC(C(=O)NCc1ccco1)n1nc(-c2ccccc2)c2cc(Cl)ccc21 (configuration not stated)	0	-15	3	5	0	-2
C=CCNC(=S)Nc1sc2c(c1C(=O)OCC)CCN(C(=O)OCC)C2	0	21	26	-27	61*	9
CCOc1ncccc1C(=O)NCCc1c[nH]c2ccccc12	.	8	51	-9	89*	-2
C(=C\c1ccco1)/C=N/n1cnnc1	0	22*	-2	0	13	3
Cc1ccc2cccc(NS(=O)(=O)c3ccccc3)c2n1	.	12	137	-39	140*	0
CC(=O)Nc1ccc(SCC(=O)c2cc(C)n(-c3ccccc3)c2C)cc1	0	28	-68*	0	-74	1
COc1ccccc1OCC(=O)NCCSCc1cccc(Cl)c1	0	48*	3	6	10	0
Cc1ccc(N2C(=O)c3ccccc3C2Nc2ccccc2F)nc1 (configuration not stated)	0	16	-40	-7	-55	-3
Cc1cc(Br)ccc1OCCNCc1ccccc1	0	29*	4	10	13	5
Cc1csc2ncc(C(=O)NCc3ccco3)c(=O)n12	0	41	-4	4	1	1
Cc1ccc(N=Nc2ccc(O)c3ncccc23)cc1C	0	4	-51*	-1	-55	1

Assay outcomes deposited in PubChem by several laboratories.
